Compounds without any hit were thinned out: in the full panel of roughly 83,000, 20% have a hit.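 Interpretation: 100, growth as untreated; towards 0, rising growth inhibition; 0, no net growth; 0 to -100, cell death. Compounds scoring below 10 were considered active.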 Unmarked numbers belong to inactive results. Calls of active or inactive are those of the source.

What all share (experiment): NCI-60 one-dose screen, 48 h (100 = growth as untreated, 0 = no growth, -100 = all killed)
Holding throughout (conditions): 10 µM unless noted

The test system of assay [1] is SK-MEL-2 melanoma.
Assay [2] relates to EKVX NSCLC.
Assay [3] has as its system SN12C renal.
For assay [4], the system named is UO-31 renal.
The test system of assay [5] is TK-10 renal.
Assay [6] has as its system ACHN renal.
In assay [7] the test system is CAKI-1 renal.
For assay [8], the system named is A498 renal.
In assay [9] the test system is CCRF-CEM leukemia.
In assay [10] the test system is SR leukemia.
Assay [11] deals with RPMI-8226 leukemia.
Assay [12] concerns OVCAR-8 ovarian.
Assay [13] concerns OVCAR-5 ovarian.
For assay [14], the system named is OVCAR-4 ovarian.
Assay [15] has as its system SK-OV-3 ovarian.
In assay [16] the test system is IGROV1 ovarian.
For assay [17], the system named is OVCAR-3 ovarian.
The subject of assay [18] is HS 578T breast.
Assay [19] has as its system NCI/ADR-RES ovarian.
Assay [20] deals with MOLT-4 leukemia.

Turning to `COc1ccc(/C=N\Nc2nc(SCCC(C)C)nc(-c3ccc(OC)cc3)c2C#N)cc1`, the growth in assay [1] is 103%; in assay [2], 44.8%; in assay [3] it was 32.2%; in assay [4], -41.4% (active); in assay [5], 11.2%; in [6], -41.5% (active). Also, the growth in [7] was 17%; in assay [8] it was 98.5%; in [9], 31.4%; in [10] it was 4.53% (active); in [11] it was 54.4%; in assay [12], 39.5%. Further, the growth in assay [13] was 63.3%; in assay [14] it was -57.2% (active); in assay [15] it was 56.9%; in assay [16], 34.5%; in [17], 12.8%; in assay [18] it was 29.4%. In addition, in assay [19], the growth was 74.8%.
Take `Cn1cc(-c2nonc2-c2cn(C)c3ccccc23)c2ccccc21`: the growth was 35.6% in [1]; 40.4% in assay [2]; 43.6% in assay [3]; 40.5% in assay [4]; 62.5% in assay [5]; 44.4% in assay [6]. Also, the growth in assay [7] is 31.3%; in [8] it was 12.3%; in assay [9], 9.67% (active); in assay [20], 17.5%; in [11] it was 14.2%; in assay [12], 17.4%. The growth in [13] is 35.5%; in [14] it was 56.1%; in assay [15], 18.7%; in [16] it was 45.9%; in assay [17], 0.348% (active); in assay [18] it was 30.7%. The growth in assay [19] was 17.4%.
Take `COc1ccc(NC(=O)c2sc3nc(C)c(C(=O)/C=C/c4ccccc4)cc3c2N)cc1`: the growth in assay [1] was 88.7%; in assay [2], 87.1%; in assay [3] it was 17.6%; in assay [4] it was 17.7%; in assay [5], 80.5%; in [6], 50.3%. The growth in [7] is 29%; in [8], 21%; in [9], 3.56% (active); in [10], 14.7%; in assay [11], -24.4% (active); in assay [12] it was 8.59% (active). Moreover, the growth in [13] was 63.5%; in assay [14] it was 52.3%; in [15] it was 103%; in assay [16] it was 17%; in assay [17], 0.065% (active); in [18] it was 34%. Further, the growth in [19] is 15.5%.
On to `COC1=CC(c2ccc[nH]2)=N/C1=C\c1[nH]c(C)c(C)c1CCC(=O)OCc1ccccc1`, for which the growth was -28.9% (active) in assay [1]; -22.1% (active) in assay [2]; -30% (active) in assay [3]; -77.1% (active) in assay [4]; -0.0887% (active) in assay [5]; -39.5% (active) in assay [6]. The growth in [7] is -23.5% (active); in assay [8], -19.8% (active); in assay [9] it was 0.65% (active); in assay [20], -23.7% (active); in assay [11], -51.1% (active); in assay [12], -11.3% (active). The growth in assay [13] is 7.87% (active); in [14] it was 9.61% (active); in assay [15], 29.5%; in [16] it was 0.242% (active); in assay [17] it was -73.8% (active); in [18], -9.2% (active). Also, the growth in assay [19] is -0.591% (active).
Consider `CC(C)c1ccc(-n2c(=S)[nH]c3sc4cc(O)ccc4c3c2=O)cc1`, for which the growth is 121% in [1]; 103% in assay [2]; 99.5% in [3]; 77% in [4]; 123% in assay [5]; 99% in assay [6]. In addition, the growth in [7] is 91.7%; in assay [8], 61.5%; in assay [9], 103%; in assay [10] it was 102%; in assay [11] it was 100%; in assay [12] it was 102%. For the same compound, the growth in assay [13] is 100%; in assay [14] it was 111%; in [15], 112%; in assay [16] it was 91.4%; in assay [17], 104%; in assay [18], 92.4%. Further, the growth in [19] is 103%.
On to `CCOC(=O)C/C(=N\Nc1cc(=O)[nH]c2ccc(Br)cc12)C(=O)OCC`, for which the growth in [1] was 103%; in assay [2] it was 109%; in [3], 100%; in assay [4], 71.4%; in assay [5], 126%; in assay [6], 95.7%. Moreover, the growth was 83.1% in assay [7]; 122% in assay [8]; -36.7% (active) in assay [9]; 40.8% in [10]; 83.2% in assay [11]; 98.6% in [12]. The growth in [13] is 99.6%; in assay [14], 96.6%; in assay [15] it was 105%; in [16] it was 82.6%; in assay [17], 100%; in assay [18], 92%. The growth in assay [19] is 93.4%.
As for `CCN(CC)CCn1c2ccc(O)cc2c2sc3cc(O)ccc3c(=O)c21`, the growth in assay [1] was 57.9%; in assay [2], 48.8%; in assay [3], 20.9%; in [4], 26%; in assay [5] it was 64.9%; in assay [6], 3.32% (active). Also, the growth is 43.5% in [7]; 41.6% in assay [8]; 14.6% in assay [9]; 5.78% (active) in [10]; 28.3% in [11]; 31.4% in assay [12]. The growth in assay [14] is 46.6%; in [15], 48.7%; in assay [16], 15.4%; in assay [17] it was 41%; in assay [18], 64.5%; in assay [19], 61.1%.
As to `COc1cccc(/C=C2\COc3ccc(O)c(O)c3C2=O)c1`, the growth in assay [1] was 57.1%; in assay [2], 60.2%; in assay [3], -54.3% (active); in assay [4] it was -93.3% (active); in assay [5], 21.5%; in assay [6] it was -79.2% (active). Moreover, the growth in assay [7] is 0.272% (active); in assay [8], 111%; in assay [9], 3.04% (active); in [10], 12.6%; in assay [11], -7.52% (active); in assay [12], 10.7%. In addition, the growth is -2.7% (active) in assay [13]; 26.9% in assay [14]; 86.2% in assay [15]; -31.1% (active) in assay [16]; -28.3% (active) in assay [17]; 20.4% in [18]. The growth in [19] is 2.6% (active).
